This excerpt belongs to a sample that is enriched for the strongest signals.
Tests used:
Assay in all cases: glycan array binding signal (z-score within array); higher = stronger binding
Conditions in all cases: glycan notation: IUPAC condensed, linker removed
[1] = target: Fuc(a1-2)Gal(b1-3)GalNAc(b1-3)Gal(a1-4)Gal(b1-4)Glc
In short: (§1)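 Columns mapping to the same glycan were averaged after glycan names were converted to IUPAC-condensed notation. The data come from 3228 arrays in the Consortium for Functional Glycomics database, limited to those with an available protein sequence. Binding is reported as a within-array Z-score averaged across arrays of one protein sequence and across linkers.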

Fuc(a1-2)GlcNAc = target: Fuc(a1-2)GlcNAc
In short: as §1

Gal(a1-6)Glc = target: Gal(a1-6)Glc
In short: as §1

[2] = target: Gal(b1-3)[Fuc(a1-4)]GlcNAc(b1-3)Gal(b1-4)[Fuc(a1-3)]GlcNAc
In short: as §1

Gal(b1-4)Glc6S = target: Gal(b1-4)Glc6S
In short: as §1

[3] = target: Gal(b1-4)GlcNAc(b1-3)Gal(b1-4)Glc
In short: as §1

Glc(a1-4)Glc = target: Glc(a1-4)Glc
In short: as §1

Glc(a1-6)Glc(a1-6)Glc = target: Glc(a1-6)Glc(a1-6)Glc
In short: as §1

Glc(b1-4)Glc = target: Glc(b1-4)Glc
In short: as §1

[4] = target: GlcNAc(a1-3)Gal(b1-4)GlcNAc
In short: as §1

[5] = target: GlcNAc(b1-4)GlcNAc(b1-4)GlcNAc
In short: as §1

[6] = target: Man(a1-2)Man(a1-2)Man(a1-6)[Man(a1-3)]Man
In short: as §1

[7] = target: Neu5Ac(a2-3)Gal(b1-4)[Fuc(a1-3)]GlcNAc
In short: as §1

[8] = target: Neu5Ac(a2-3)Gal(b1-4)[Fuc(a1-3)]GlcNAc(b1-3)Gal(b1-4)[Fuc(a1-3)]GlcNAc(b1-3)Gal(b1-4)[Fuc(a1-3)]GlcNAc
In short: as §1

Neu5Ac(a2-3)GalNAc = target: Neu5Ac(a2-3)GalNAc
In short: as §1

[9] = target: Neu5Ac(a2-6)Gal(b1-4)GlcNAc(b1-3)Gal(b1-4)GlcNAc
In short: as §1

[10] = target: Neu5Ac(a2-6)Gal(b1-4)GlcNAc(b1-3)Gal(b1-4)[Fuc(a1-3)]GlcNAc(b1-3)Gal(b1-4)[Fuc(a1-3)]GlcNAc
In short: as §1

[11] = target: Neu5Ac(a2-8)Neu5Ac(a2-8)Neu5Ac
In short: as §1

B1: FaeGad (Escherichia coli) (protein)
chain: WMTGDFNGSVDIGGSITADDYRQKWEWEVGTGLNGFGSVLNDLTNGGTKLTITVTGNKPILLGRTKEAFATPVTSGVDGIPHIAFTDYEGASVELRNPDGETEKGLTYFVLPMKNAEGTKVGSVKVNASYAGALGRGGVTSADGELMSLFAEGSHAIFYGGLPTNVKNSELKGGSAAAARTELFGSLSKNDILGQIQRVNANITSLVNVPGSFNENMAYTDGSVVSVAYALGIANGQTIEATFNQAVTTSTQWSAPLNVAITYY
[1]
  glycan array binding signal (z-score): -0.404
Fuc(a1-2)GlcNAc
  glycan array binding signal (z-score): -0.247
Gal(a1-6)Glc
  glycan array binding signal (z-score): 0.615
[2]
  glycan array binding signal (z-score): 0.979
Gal(b1-4)Glc6S
  glycan array binding signal (z-score): 0.601
[3]
  glycan array binding signal (z-score): 0.629
Glc(a1-4)Glc
  glycan array binding signal (z-score): 9.55
Glc(a1-6)Glc(a1-6)Glc
  glycan array binding signal (z-score): 10.2
Glc(b1-4)Glc
  glycan array binding signal (z-score): 3.57
[4]
  glycan array binding signal (z-score): 0.188
[5]
  glycan array binding signal (z-score): 0.137
[6]
  glycan array binding signal (z-score): 1.83
[7]
  glycan array binding signal (z-score): -0.45
[8]
  glycan array binding signal (z-score): -0.187
Neu5Ac(a2-3)GalNAc
  glycan array binding signal (z-score): -0.452
[9]
  glycan array binding signal (z-score): -0.289
[10]
  glycan array binding signal (z-score): -0.414
[11]
  glycan array binding signal (z-score): -0.377

Reference: the supplement of paper PMC8728848
